Reference: PubChem BioAssay AID1159580 (chemical genetic matrix, 2015)
Among all 5,500 compounds or so, about 2,000 (36%) were called active. Not shown: some 18% with an inconclusive outcome. Rule as the data show it: active = normalized growth mostly below about 0.91 (no sharp cut-off); inconclusive = no clear call, values can overlap the other calls; inactive = mostly above about 0.92. This is one part of the list.

Test: chemical genetic growth profiling, strain panel (AID 1159580);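 also: tested at 20 µM; growth read once vehicle control cultures reached saturation at 30 °C; 1 = growth at the plate median or of vehicle wells; lower values mean less growth of the strain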
Conditions: growth OD

Measured: normalized growth

CCCCCCOc1ccccc1C(N)=O
active: S. cerevisiae deletion strains, locus YJR043C, strain POL32, stronger effect = lower value 0.529 | S. cerevisiae deletion strains, locus YJR066W, strain TOR1, stronger effect = lower value 0.815 | S. cerevisiae deletion strains, locus YKL009W, strain mrt4, stronger effect = lower value 0.768 | S. cerevisiae deletion strains, locus YKL068W, stronger effect = lower value 0.851 | S. cerevisiae deletion strains, locus YKL085W, strain MDH1 (second series), stronger effect = lower value 0.826 | S. cerevisiae deletion strains, locus YKL085W, strain MDH1, stronger effect = lower value 0.826 | S. cerevisiae deletion strains, locus YKL160W, strain elf1, stronger effect = lower value 0.883 | S. cerevisiae deletion strains, locus YKL190W, strain CNB1, stronger effect = lower value 0.281 | S. cerevisiae deletion strains, locus YKR001C, strain vps1, stronger effect = lower value 0.678 | S. cerevisiae deletion strains, locus YLL001W, strain dnm1, stronger effect = lower value 0.887 | S. cerevisiae deletion strains, locus YLL026W, stronger effect = lower value 0.877 | S. cerevisiae deletion strains, locus YLR027C, strain aat2, stronger effect = lower value 0.898 | S. cerevisiae deletion strains, locus YLR058C, strain SHM2, stronger effect = lower value 0.641 | S. cerevisiae deletion strains, locus YLR102C, strain apc9, stronger effect = lower value 0.667 | S. cerevisiae deletion strains, locus YLR113W, strain HOG1, stronger effect = lower value 0.85 | S. cerevisiae deletion strains, locus YLR221C, strain rsa3, stronger effect = lower value 0.845 | S. cerevisiae deletion strains, locus YLR258W, strain gsy2, stronger effect = lower value 0.862 | S. cerevisiae deletion strains, locus YLR268W, strain sec22, stronger effect = lower value 0.308 | S. cerevisiae deletion strains, locus YLR320W, strain mms22, stronger effect = lower value 0.59 | S. cerevisiae deletion strains, locus YLR330W, strain CHS5, stronger effect = lower value 0.355 | S. cerevisiae deletion strains, locus YLR342W, strain FKS1 (second series), stronger effect = lower value 0.366 | S. cerevisiae deletion strains, locus YLR342W, strain FKS1, stronger effect = lower value 0.859 | S. cerevisiae deletion strains, locus YLR371W, strain rom2, stronger effect = lower value 0.566 | S. cerevisiae deletion strains, locus YLR418C, strain cdc73, stronger effect = lower value 0.207 | S. cerevisiae deletion strains, locus YML016C, strain PPZ1, stronger effect = lower value 0.822 | S. cerevisiae deletion strains, locus YML032C, strain rad52, stronger effect = lower value 0.526 | S. cerevisiae deletion strains, locus YML120C, strain ndi1, stronger effect = lower value 0.857 | S. cerevisiae deletion strains, locus YML124C, strain tub3, stronger effect = lower value 0.725 | S. cerevisiae deletion strains, locus YMR058W, strain fet3, stronger effect = lower value 0.807 | S. cerevisiae deletion strains, locus YMR078C, strain ctf18, stronger effect = lower value 0.361 | S. cerevisiae deletion strains, locus YMR125W, strain sto1, stronger effect = lower value 0.785 | S. cerevisiae deletion strains, locus YMR205C, strain PFK2, stronger effect = lower value 0.835 | S. cerevisiae deletion strains, locus YMR223W, strain ubp8, stronger effect = lower value 0.55 | S. cerevisiae deletion strains, locus YMR307W, strain GAS1, stronger effect = lower value 0.457 | S. cerevisiae deletion strains, locus YNL067W, strain RPL9B, stronger effect = lower value 0.599 | S. cerevisiae deletion strains, locus YNL071W, strain lat1, stronger effect = lower value 0.57 | S. cerevisiae deletion strains, locus YNL153C, strain GIM3, stronger effect = lower value 0.502 | S. cerevisiae deletion strains, locus YNL209W, strain ssb2, stronger effect = lower value 0.902 | S. cerevisiae deletion strains, locus YNL233W, strain BNI4, stronger effect = lower value 0.326 | S. cerevisiae deletion strains, locus YNL248C, strain rpa49, stronger effect = lower value 0.865 | S. cerevisiae deletion strains, locus YNL250W, strain rad50, stronger effect = lower value 0.871 | S. cerevisiae deletion strains, locus YNL271C, strain bni1, stronger effect = lower value 0.696 | S. cerevisiae deletion strains, locus YNL298W, strain CLA4, stronger effect = lower value 0.778 | S. cerevisiae deletion strains, locus YNL307C, strain MCK1, stronger effect = lower value 0.0873 | S. cerevisiae deletion strains, locus YNL322C, strain KRE1, stronger effect = lower value 0.705 | S. cerevisiae deletion strains, locus YNR052C, strain pop2, stronger effect = lower value 0.797 | S. cerevisiae deletion strains, locus YOL006C, strain TOP1, stronger effect = lower value 0.135 | S. cerevisiae deletion strains, locus YOL147C, strain pex11, stronger effect = lower value 0.243 | S. cerevisiae deletion strains, locus YOR061W, strain CKA2, stronger effect = lower value 0.794 | S. cerevisiae deletion strains, locus YOR069W, strain VPS5, stronger effect = lower value 0.798 | S. cerevisiae deletion strains, locus YOR070C, strain gyp1, stronger effect = lower value 0.891 | S. cerevisiae deletion strains, locus YOR083W, strain WHI5, stronger effect = lower value 0.855 | S. cerevisiae deletion strains, locus YOR106W, strain vam3, stronger effect = lower value 0.861 | S. cerevisiae deletion strains, locus YOR136W, strain idh2, stronger effect = lower value 0.719 | S. cerevisiae deletion strains, locus YOR144C, strain elg1, stronger effect = lower value 0.485 | S. cerevisiae deletion strains, locus YOR184W, strain ser1, stronger effect = lower value 0.187 | S. cerevisiae deletion strains, locus YOR270C, strain vph1, stronger effect = lower value 0.446 | S. cerevisiae deletion strains, locus YOR316C, strain cot1, stronger effect = lower value 0.567 | S. cerevisiae deletion strains, locus YPL051W, strain arl3, stronger effect = lower value 0.878 | S. cerevisiae deletion strains, locus YPL078C, strain atp4, stronger effect = lower value 0.729 | S. cerevisiae deletion strains, locus YPR119W, strain clb2, stronger effect = lower value 0.625 | S. cerevisiae deletion strains, locus YPR141C, strain kar3, stronger effect = lower value 0.825 | S. cerevisiae deletion strains, locus YPR163C, strain tif3, stronger effect = lower value 0.142 | S. cerevisiae deletion strains, locus YPR167C, strain met16, stronger effect = lower value 0.627 | S. cerevisiae deletion strains, strain wtn01, stronger effect = lower value 0.444 | S. cerevisiae strains, strain wild type, stronger effect = lower value 0.559
inactive: S. cerevisiae deletion strains, locus YKR026C, strain gcn3, stronger effect = lower value 0.948 | S. cerevisiae deletion strains, locus YKR091W, strain srl3, stronger effect = lower value 0.953 | S. cerevisiae deletion strains, locus YLL041C, strain sdh2, stronger effect = lower value 0.94 | S. cerevisiae deletion strains, locus YLR039C, strain RIC1, stronger effect = lower value 1.04 | S. cerevisiae deletion strains, locus YLR262C, strain YPT6 (second series), stronger effect = lower value 1.11 | S. cerevisiae deletion strains, locus YLR262C, strain YPT6, stronger effect = lower value 0.921 | S. cerevisiae deletion strains, locus YLR357W, strain rsc2, stronger effect = lower value 1.07 | S. cerevisiae deletion strains, locus YLR370C, strain arc18, stronger effect = lower value 0.932 | S. cerevisiae deletion strains, locus YLR384C, strain iki3, stronger effect = lower value 0.959 | S. cerevisiae deletion strains, locus YMR129W, stronger effect = lower value 0.945 | S. cerevisiae deletion strains, locus YMR231W, strain pep5, stronger effect = lower value 0.979 | S. cerevisiae deletion strains, locus YNL183C, strain NPR1, stronger effect = lower value 0.869 | S. cerevisiae deletion strains, locus YNL322C, strain KRE1 (second series), stronger effect = lower value 0.978 | S. cerevisiae deletion strains, locus YNR049C, strain mso1, stronger effect = lower value 0.942 | S. cerevisiae deletion strains, locus YOL012C, strain htz1 0.5 | S. cerevisiae deletion strains, locus YOR001W, strain rrp6, stronger effect = lower value 0.904 | S. cerevisiae deletion strains, locus YOR080W, strain dia2, stronger effect = lower value 0.951 | S. cerevisiae deletion strains, locus YOR231W, strain MKK1, stronger effect = lower value 0.877 | S. cerevisiae deletion strains, locus YOR265W, strain rbl2, stronger effect = lower value 0.929 | S. cerevisiae deletion strains, locus YOR290C, strain snf2, stronger effect = lower value 0.87 | S. cerevisiae deletion strains, locus YPL106C, strain sse1, stronger effect = lower value 1.01 | S. cerevisiae deletion strains, locus YPL240C, strain hsp82, stronger effect = lower value 0.945 | S. cerevisiae deletion strains, locus YPL256C, strain CLN2, stronger effect = lower value 0.864
